PubChem BioAssay (NCI)
“And” between values parts separate entries of the source, which are not always exact repeats. Equal values may be shown once. Compounds without any hit were thinned out: in the full panel of roughly 79,000, 15% have a hit. Some compounds were tested as several samples or in several runs, with calls that do not always agree. The source made the active and inactive calls. Rule as the data show it: active = growth inhibition above about 70%; inactive = the rest.

Columns and labels:
[1] = NCI Yeast Anticancer Drug Screen. Data for the wt1 strain (AID 149);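 also: 0% = growth of vehicle-treated wt1 cultures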; details: S. cerevisiae wt1 strain (SPY 50644) growth inhibition, stronger effect = higher value
Summary of the method: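 Measured: growth of wt1 yeast under compound versus vehicle treatment, reported as inhibition.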

[2] = NCI Yeast Anticancer Drug Screen. Data for the rad50EPP+ strain (AID 151);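 also: 0% = growth of vehicle-treated control cultures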; details: S. cerevisiae rad50 mutant strain, stronger effect = higher value
Summary of the method: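 Compounds were applied to the rad50EPP+ yeast strain, which bears a defined DNA repair alteration, and growth inhibition was determined relative to vehicle-treated cultures.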

[3] = NCI Yeast Anticancer Drug Screen. Data for the mec2-1 strain (AID 157); details: S. cerevisiae mec2-1 strain, stronger effect = higher value
Summary of the method: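 Strain: mec2-1 (DNA repair/cell cycle alteration). Compound exposure, then growth measured; inhibition expressed relative to vehicle.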

[4] = NCI Yeast Anticancer Drug Screen. Data for the rad14 strain (AID 159);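 also: 0% = growth of vehicle-treated control cultures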; details: S. cerevisiae rad14 strain growth inhibition, stronger effect = higher value
Summary of the method: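 Here, inhibition of yeast growth was measured after compound exposure, using a strain with a genetic defect in DNA damage repair and vehicle-treated cultures as the reference.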

[5] = NCI Yeast Anticancer Drug Screen. Data for the CLN2oe strain (AID 163);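 also: 0% = growth of vehicle-only control cultures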; details: S. cerevisiae CLN2oe strain, stronger effect = higher value
Summary of the method: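 Growth of a genetically modified yeast strain is measured after compound exposure and compared with cultures given vehicle alone.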

[6] = NCI Yeast Anticancer Drug Screen. Data for the cln2 rad14 strain (AID 165);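 also: 0% = growth equal to vehicle treated cultures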; details: S. cerevisiae cln2 rad14 strain, stronger effect = higher value
Summary of the method: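 Compounds are applied to the cln2 rad14 yeast strain, and growth is then compared with that of vehicle-treated cultures to give inhibition.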

[7] = NCI Yeast Anticancer Drug Screen. Data for the bub3 strain (AID 167); details: S. cerevisiae bub3 mutant strain, stronger effect = higher value
Summary of the method: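 Whole-cell yeast assay. The mutant strain was incubated with compounds, and growth inhibition was determined by comparison with vehicle-treated cells.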

[8] = NCI Yeast Anticancer Drug Screen. Data for the wt2 strain (AID 169);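 also: 0% = growth of vehicle-treated yeast cultures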; details: S. cerevisiae wt2 strain growth inhibition, stronger effect = higher value
Summary of the method: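 This strain belongs to a panel of yeast strains with defined genetic alterations in DNA damage repair or cell cycle control. Compounds are applied, and growth inhibition is measured against vehicle-treated cultures.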

[9] = NCI Yeast Anticancer Drug Screen. Data for the mlh1 strain (AID 171);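 also: 0% = growth of vehicle-treated control cultures of the same strain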; details: S. cerevisiae mlh1 strain growth inhibition, stronger effect = higher value
Summary of the method: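 Growth of the mutant yeast strain after compound exposure, expressed as inhibition relative to vehicle-only controls.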

[10] = NCI Yeast Anticancer Drug Screen. Data for the sgs1 strain (AID 173);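 also: 0% = growth of vehicle-only control cultures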; details: S. cerevisiae sgs1 mutant, stronger effect = higher value
Summary of the method: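 Growth of a yeast strain bearing a defined genetic alteration is measured after compound treatment. Inhibition is expressed relative to vehicle-only controls.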

[11] = NCI Yeast Anticancer Drug Screen. Data for the mlh1 rad18 strain (AID 175); details: S. cerevisiae mlh1 rad18 strain growth inhibition, stronger effect = higher value
Summary of the method: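 Read-out is yeast growth inhibition, calculated against vehicle-only controls. The compound was applied to a strain engineered with DNA damage repair alterations.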

[12] = NCI Yeast Anticancer Drug Screen. Data for the rad18 strain (AID 177); details: S. cerevisiae rad18 mutant growth inhibition, stronger effect = higher value
Summary of the method: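 Growth of the mutant yeast strain after compound exposure, normalised to vehicle-only cultures.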

[13] = NCI Yeast Anticancer Drug Screen. Data for the rad50 strain (AID 155);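 also: 0% = growth of vehicle-only cultures of the same strain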; details: S. cerevisiae rad50 strain growth inhibition, stronger effect = higher value
Summary of the method: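 Growth of the mutant yeast was measured after compound exposure and referenced to vehicle-treated cultures.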

[14] = NCI Yeast Anticancer Drug Screen. Data for the sgs1 mgt1 strain (AID 161);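 also: 0% = growth of cultures given vehicle only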; details: S. cerevisiae sgs1 mgt1 strain, stronger effect = higher value
Summary of the method: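 Test agents were incubated with a DNA-repair-mutant yeast strain. Growth was then read and compared against vehicle-treated controls.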

[15] = at 5.0 µM (retest, dose inferred, filed as 0.5)
[16] = at 50.0 µM (retest, dose inferred, filed as 5.0)

Measured: growth inhibition

CN(C)c1ccc(C(c2ccc(Cl)cc2)c2ccc(N(C)C)cc2)cc1
inactive: [1]; at 1.2 µM 0% | [1]; at 3.7 µM 53% | [1]; at 11.0 µM 28% | [2]; at 1.2 µM 3% | [2]; at 3.7 µM 10% | [2]; at 11.0 µM 6% | [2]; at 33.0 µM -2% | [2]; at 100.0 µM 14% | [3]; at 1.2 µM 31% | [5]; at 1.2 µM -14% | [5]; at 3.7 µM 26% | [5]; at 11.0 µM 26% | [8]; at 1.2 µM -2% | [8]; at 3.7 µM 13% | [8]; at 11.0 µM 17% | [9]; at 1.2 µM 9% | [10]; at 1.2 µM 24%
active: [1]; at 33.0 µM 73% | [1]; at 100.0 µM 86% | [3]; at 3.7 µM 98% | [3]; [15] 90% and 99% | [3]; at 11.0 µM 97% | [3]; at 33.0 µM 93% | [3]; [16] 93% and 100% | [3]; at 50.0 µM 95% and 94.3% | [3]; at 100.0 µM 86% | [4]; at 1.2 µM 82% | [4]; at 3.7 µM 98% | [4]; at 11.0 µM 98% | [4]; at 33.0 µM 94% | [4]; at 100.0 µM 84% | [5]; at 33.0 µM 87% | [5]; at 100.0 µM 78% | [6]; [16] 74% and 99% | [6]; at 50.0 µM 77.9% and 89.7% | [7]; at 1.2 µM 80% | [7]; at 3.7 µM 98% | [7]; [15] 93% and 99% | [7]; at 11.0 µM 97% | [7]; at 33.0 µM 93% | [7]; [16] 91% and 99% | [7]; at 50.0 µM 94.4% and 91.3% | [7]; at 100.0 µM 80% | [8]; at 33.0 µM 86% | [8]; at 100.0 µM 85% | [9]; at 3.7 µM 87% | [9]; at 11.0 µM 73% | [9]; at 33.0 µM 92% | [9]; at 100.0 µM 86% | [10]; at 3.7 µM 91% | [10]; at 11.0 µM 83% | [10]; at 33.0 µM 93% | [10]; at 100.0 µM 85% | [11]; [15] 96% and 98% | [11]; [16] 90% and 99% | [11]; at 50.0 µM 93.4% and 92.8% | [12]; at 1.2 µM 94% | [12]; at 3.7 µM 98% | [12]; at 11.0 µM 97% | [12]; at 33.0 µM 90% | [12]; at 100.0 µM 83%
-52% (inactive) and 97% (active): [6]; [15]

O=c1oc(C(C(F)(F)F)C(F)(F)F)nc2ccccc12
inactive: [1]; at 1.2 µM 4% | [1]; at 3.7 µM 24% | [1]; at 11.0 µM 20% | [1]; at 33.0 µM 23% | [1]; at 100.0 µM 27% | [2]; at 1.2 µM 22% | [2]; at 3.7 µM 30% | [2]; at 11.0 µM 35% | [2]; at 33.0 µM 43% | [2]; at 100.0 µM 51% | [13]; at 1.2 µM 33% | [13]; at 3.7 µM 27% | [13]; [15] 10% | [13]; at 11.0 µM 25% | [13]; at 33.0 µM 29% | [13]; at 50.0 µM 36.1% | [13]; at 100.0 µM 29% | [3]; at 1.2 µM 13% | [3]; at 3.7 µM 27% | [3]; [15] 7% | [3]; at 11.0 µM 23% | [3]; at 33.0 µM 29% | [3]; at 100.0 µM 34% | [4]; at 1.2 µM 16% | [4]; at 3.7 µM 21% | [4]; at 11.0 µM 26% | [4]; at 33.0 µM 29% | [4]; at 100.0 µM 42% | [14]; [15] -5% | [14]; [16] 12% | [14]; at 50.0 µM 12.7% | [5]; at 1.2 µM 18% | [5]; at 3.7 µM 12% | [5]; at 11.0 µM 26% | [5]; at 33.0 µM 1% | [5]; at 100.0 µM 15% | [7]; at 1.2 µM 3% | [7]; at 3.7 µM 13% | [7]; [15] -27% | [7]; at 11.0 µM 20% | [7]; at 33.0 µM -5% | [7]; [16] -6% | [7]; at 50.0 µM 16.6% | [7]; at 100.0 µM 15% | [8]; at 1.2 µM -3% | [8]; at 3.7 µM -5% | [8]; at 11.0 µM -7% | [8]; at 33.0 µM 2% | [8]; at 100.0 µM 32% | [9]; at 1.2 µM 16% | [9]; at 3.7 µM 12% | [9]; at 11.0 µM 17% | [9]; at 33.0 µM 20% | [9]; at 100.0 µM 32% | [10]; at 1.2 µM 26% | [10]; at 3.7 µM 39% | [10]; at 11.0 µM 40% | [10]; at 33.0 µM 43% | [10]; at 100.0 µM 46% | [11]; [15] 15% | [11]; at 50.0 µM 50.6% | [12]; at 1.2 µM 22% | [12]; at 3.7 µM 15% | [12]; at 11.0 µM 20% | [12]; at 33.0 µM 19% | [12]; at 100.0 µM 30%
active: [13]; [16] 72% | [3]; [16] 83% | [3]; at 50.0 µM 70.2% | [11]; [16] 88%
